From the supplement of paper PMC10498489
In all, about 2,300 compounds went through this assay and about 330 (14%) showed activity. Only a sample is shown. A number with no mark means an inactive call.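 Rule for the calls: active = median modified Z-score above 1.96; inactive = 1.96 or below.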

Tested on: HepG2 Srxn1-GFP reporter cells (+30 nM CDDO-Me)
Assay: Srxn1-GFP intensity median modified Z-score relative to plate median; higher = stronger NRF2 / oxidative stress reporter activation, active = hit call of the paper
Conditions: 10 µM; exposure time: 24h
Method in brief: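 The per-plate modified Z-score of GFP intensity, taken as a median across replicates, is what each value represents. Three replicate plates of HepG2 Srxn1-GFP BAC reporter cells were exposed for 24 h to an NRF2 activator at 30 nM combined with compound at 10 μM (≤0.1% DMSO). Cytoplasmic GFP per cell was read from confocal images, excluding any with under 100 cells, and scaling used 1.4826 × median absolute deviation.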

SMILES | Srxn1-GFP intensity median modified Z-score
CC(CCc1ccc(O)cc1)NCC(O)c1ccc(O)cc1 (stereo not drawn) [euspeclibcmpd467] | 0.894
CC(=O)Oc1cccc(C(=O)O)c1OC(C)=O [euspeclibcmpd1107] | 0
CC1CCN(CCCC(=O)c2ccc(F)cc2)CC1 [euspeclibcmpd1905] | 1.19
C=CC1=C(C(=O)O)N2C(=O)C(NC(=O)C(=NO)c3csc(=N)[nH]3)C2SC1 (stereo unspecified) [euspeclibcmpd718] | -0.455
Cc1cc(C(C)(C)C)c(O)c(C)c1CC1=NCCN1 [euspeclibcmpd222] | 0.261
COC(=O)/C(=C1\OC(=O)C(c2ccccc2)C1=O)c1ccccc1 (stereo not drawn) [euspeclibcmpd1487] | 1.05
NCCSSCCN [euspeclibcmpd2395] | -0.505
O=C(O)CN(CCN(CC(=O)O)CC(=O)O)CC(=O)O | 2.26 (active)
c1ccc(C2CN3CCSC3=N2)cc1 (stereo unspecified) [euspeclibcmpd2122] | 1.03
NC(=O)c1cc[n+](C=C2CSC3C(NC(=O)Cc4cccs4)C(=O)N3C2C(=O)O)cc1 (stereo unspecified) [euspeclibcmpd1236] | -0.488
O=c1c(O)cc(C2Oc3cc(O)cc(O)c3C[C@H]2O)cc2c(C3Oc4cc(O)cc(O)c4C[C@@H]3O)cc(O)c(O)c12 (stereo partly specified) [euspeclibcmpd1420] | -0.548
O=C(O)C(O)C(O)C(O)C(O)C(=O)O (stereo unspecified) [euspeclibcmpd2053] | -0.466
COC(=O)C[C@H]1C(C)(C)[C@@H](O)C2CC3=C4C=C(OC)O[C@@H](c5ccoc5)[C@]4(C)CCC3[C@@]1(C)C2=O (stereo partly specified) [euspeclibcmpd1395] | 1.94
c1ccc2c(Cc3c[nH]c4ccccc34)c[nH]c2c1 [euspeclibcmpd2024] | 18.3 (active)
CC(=O)Oc1ccccc1C(=O)O [euspeclibcmpd28] | 61 (active)
O=C(O)CN(CCN(CC(=O)O)CC(=O)O)CC(=O)O [euspeclibcmpd2457] | -0.0932
N=c1[nH]c(=N)c2nc(CNc3ccc(C(=O)NC(CCC(=O)O)C(=O)O)cc3)cnc2[nH]1 (stereo not drawn) [euspeclibcmpd911] | 10 (active)
N=C(N)N=C(N)NCCc1ccccc1 [euspeclibcmpd898] | 4.79 (active)
CSC1(CNC(=O)Nc2cnn(C)c2Cl)CC1 | 1.35
CCCCOC(=O)c1ccc(O)cc1 [euspeclibcmpd905] | 0.67
CN[C@@H]1[C@@H](O[C@H]2O[C@H](CO)[C@@H](N)[C@H](O)[C@H]2O)O[C@H]2C[C@@H](N)[C@H](O[C@H]3[C@H](O)[C@@H](O)[C@H](N)C[C@@H]3N)O[C@@H]2[C@@H]1O [euspeclibcmpd2180] | -0.708
O=C(NCCC(=O)N1CCN(Cc2ccc3c(c2)OCO3)CC1)c1ccc(Cl)cc1 | 1.31

SMILES | Srxn1-GFP intensity median modified Z-score
Oc1ccc(C(O)O)[nH]1 [euspeclibcmpd1237] | -0.421
CC1C(=O)CCC2[C@]3(C)CC[C@@]4(C)C5CC(C)(C)CC[C@]5(C)CC[C@]4(C)C3CC[C@]12C (stereo partly specified) [euspeclibcmpd1606] | -0.261
CC1=C(/C=C/C(C)=C/C=C/C(C)=C/CO)C(C)(C)CCC1 [euspeclibcmpd419] | -0.0835
CC/C(=C(\c1ccccc1)c1ccc(OCCN(C)C)cc1)c1ccccc1 [euspeclibcmpd285] | 43.4 (active)
O=c1c(O)c(-c2ccc(O)c(O)c2)oc2c(O[C@@H]3O[C@H](CO)[C@H](O)[C@@H](O)[C@H]3O)c(O)cc(O)c12 [euspeclibcmpd1755] | -0.613
CC1=C(C(=O)O)N2C(=O)C(=NC(=O)C(N)C3CC=CCC3)C2SC1 (stereo unspecified) [euspeclibcmpd49] | -0.299
CC(O)CN(CCN(CC(C)O)CC(C)O)CC(C)O (stereo not drawn) [euspeclibcmpd990] | -0.227
OC[C@H]1O[C@@H](Oc2ccc(Cl)cc2)[C@H](O)[C@@H](O)[C@H]1O | 1.18
CC(=O)O[C@@H]1C[C@@]2(C)C(CC[C@@H]2C(C)=O)C2CC=C3CC(=O)CC[C@]3(C)C21 (stereo partly specified) [euspeclibcmpd1433] | 0.0291
O=C1CCC(N2C(=O)c3ccccc3C2=O)C(=O)N1 (stereo unspecified) [euspeclibcmpd588] | -0.192
CC(=O)OCC(=O)[C@@]1(O)[C@H](OC(C)=O)CC2C3CC=C4CC(=O)C=C[C@]4(C)[C@@]3(F)[C@@H](O)C[C@@]21C (stereo partly specified) [euspeclibcmpd1284] | -0.169
COC1(C)CCC2OC2(C)CCC2C1CC2(C)C (stereo unspecified) [euspeclibcmpd2008] | -0.165
CCCC(C(=O)OCCN(CC)CC)(c1ccccc1)c1ccccc1 [euspeclibcmpd434] | -0.794
CC(C)=CCc1c2c(c3occ(-c4ccc(O)c(O)c4)c(=O)c3c1O)C=CC(C)(C)O2 [euspeclibcmpd1728] | 156 (active)
CC(=O)O[C@H]1C[C@@H](OC(C)=O)C(C)(C)C2CC(=O)[C@]3(C)C(CC[C@@]4(C)[C@H](c5ccoc5)OC(=O)C5O[C@]543)[C@]21C (stereo partly drawn) [euspeclibcmpd1589] | 0.448
COC1=C(C)C2CC(=O)O[C@@H]3C[C@H]4C(C)=CC(OC)C(=O)[C@]4(C)C(C1=O)[C@]23C (stereo partly specified) [euspeclibcmpd1498] | 0.142
CCCCOc1cc(C(=O)OCCN(CC)CC)ccc1N [euspeclibcmpd809] | 16.2 (active)
N=c1[nH]cnc2c1ncn2C1O[C@H](COP(=O)(O)O)[C@@H](O)[C@H]1O (stereo partly specified) [euspeclibcmpd330] | -0.321
COc1ccc(C(=O)NCc2ccc(OCCN(C)C)cc2)cc1OC [euspeclibcmpd1095] | 0.331
CCOC(=O)C1=C(COCCN)N=C(C)C(C(=O)OC)C1c1ccccc1Cl (stereo unspecified) [euspeclibcmpd713] | 22.6 (active)
CC(=O)OC1CC2C(C)(C)C(O)CCC2(C)C2CCC3(C)C(=CC(=O)OC3c3ccoc3)C12C (stereo not drawn) [euspeclibcmpd1952] | 0.595
OCc1cc(O)c2c(O)c3c(O[C@@H]4O[C@H](CO)[C@@H](O)[C@H](O)[C@H]4O)cccc3c(O[C@@H]3O[C@H](CO)[C@@H](O)[C@H](O)[C@H]3O)c2c1 [euspeclibcmpd932] | 0.277

SMILES | Srxn1-GFP intensity median modified Z-score
C#CCCCCCCCCCCCC(O)CC(O)CO (stereo unspecified) [euspeclibcmpd1458] | 4.24 (active)
COc1ccc(-c2ccc3cc(C(=O)O)ccc3c2)cc1C12CC3CC(CC(C3)C1)C2 [euspeclibcmpd491] | 3.08 (active)
COc1ccc(C2COc3c(ccc(O)c3OC)C2)c(OC)c1O (stereo not drawn) [euspeclibcmpd1831] | 1.65
OC[C@@H](O)[C@@H](O)[C@H](O)[C@@H](O)CO [euspeclibcmpd2147] | -0.0321
Oc1cc2c(cc1O)C1c3ccc(O)c(O)c3OCC1(O)C2 (stereo unspecified) [euspeclibcmpd1605] | -0.437
Cc1n[nH]c(=NS(=O)(=O)c2ccc(N)cc2)s1 [euspeclibcmpd277] | -0.64
NC(=O)NC(CC(=O)O)C(=O)O (stereo unspecified) | 1.02
CN[C@H](CC(C)C)C(=O)NC1C(=O)N[C@@H](CC(N)=O)C(=O)N[C@H]2C(=O)Nc3c(O)[nH]c(c(O)[nH]c(=C(O)O)c4cc(O)cc(O)c4c4cc3ccc4O)[C@H](O)c3ccc(c(Cl)c3)Oc3cc2cc(c3O[C@@H]2OC(CO)[C@@H](O)[C@H](O)[C@H]2O[C@H]2C[C@](C)(N)[C@H](O)[C@H](C)O2)Oc2ccc(cc2Cl)[C@H]1O (stereo partly specified) [euspeclibcmpd319] | 0.197
CC(=O)C1CCC2C3=CC=C4CC(=O)CC[C@@]4(C)C3CC[C@]12C (stereo partly drawn) [euspeclibcmpd815] | 1.45
CC[C@H]1OC(=O)C(C)[C@@H](O[C@H]2C[C@@](C)(OC)[C@@H](O)[C@H](C)O2)[C@H](C)[C@@H](O[C@@H]2O[C@H](C)C[C@H](N(C)C)[C@H]2O)[C@](C)(O)CC(C)C(=NOCOCCOC)C(C)[C@@H](O)[C@]1(C)O (stereo partly drawn) [euspeclibcmpd567] | -0.00752
O=c1cc(-c2ccccc2)oc2c(O)c(O)ccc12 [euspeclibcmpd2237] | 4.14 (active)
O=C(CCCN1CCN(c2ccccn2)CC1)c1ccc(F)cc1 [euspeclibcmpd1317] | 0.00738
COC(=O)C[C@H]1C(C)(C)C(=O)C2CC3=C4CC(=O)O[C@@H](c5ccoc5)[C@]4(C)CCC3[C@@]1(C)C2=O (stereo partly drawn) [euspeclibcmpd2085] | -0.00623
COC(=O)c1c(C)cc(OC(=O)c2c(C)cc(O)c(C=O)c2O)c(C)c1O [euspeclibcmpd1556] | 12.5 (active)
Nc1ccc(S(=O)(=O)N=c2[nH]ccs2)cc1 [euspeclibcmpd281] | -0.259
CN1C(=O)CC[C@H]1c1cccnc1 [euspeclibcmpd75] | -0.303
CC(C)=CCC/C(C)=C/CO [euspeclibcmpd1453] | 2.94 (active)
CC12CCC3c4ccc(O)cc4CC(CCCCCCCCC[S+]([O-])CCCC(F)(F)C(F)(F)F)C3C1CCC2O (stereo unspecified) [euspeclibcmpd1981] | -0.582
CCOC(=O)C1=C(C)N=C(C)C(C(=O)OC)C1c1cccc([N+](=O)[O-])c1 (stereo unspecified) [euspeclibcmpd494] | 0.225
COc1ccc(C(=O)CC(=O)O)c2c1C=CC(C)(C)O2 [euspeclibcmpd1976] | -0.441
CCC[C@@H]1CC(C(=O)N[C@@H]([C@@H]2O[C@H](SC)[C@H](O)[C@@H](O)[C@H]2O)[C@H](C)Cl)N(C)C1 (stereo partly specified) [euspeclibcmpd68] | -0.322
CC(=O)COc1ccc2c(C)cc(=O)oc2c1 | 1.43
